From PubChem BioAssay
Pf growth 48h: Primary qHTS for delayed death inhibitors of the malarial parasite plastid, 48 hour incubation. AID 504832, 2011. P. falciparum luciferase growth in erythrocytes, 48 h. hit rate 5.9% among 310,000. Potency, µM (highest dose often 28.7 µM), without a hit: at the highest dose activity change, negative = inhibition, usual class: inhibitors; also: potency is read from the fitted curve at half-maximal effect; % is scaled to controls: 0 for no effect and ±100 for the full control effect
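Luminescence readout; reporter = integrated firefly luciferase in P. falciparum. RBC culture at 2% hematocrit, 0.1% parasitemia final, 37 C/5% CO2; decreased signal taken as growth inhibition.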
SARS PLpro yeast: qHTS of Yeast-based Assay for SARS-CoV PLP. S. cerevisiae expressing SARS-CoV PLpro, growth rescue. Potency, µM (series often up to 32.9 µM), inactives show at the top dose activity, positive = growth rescue, usual class: activators. hit rate 0.19% among 330,000; calls by dose curve; also: potency is read from the fitted curve at half-maximal effect; 0% is about no effect; nearly all actives have a fitted effect of over 55% in size
CHX counter: Cycloheximide Counterscreen for Small Molecule Inhibitors of Shiga Toxin; cell reporter, cycloheximide protein synthesis inhibition counterscreen; max response, %; hit rate 12% among 300,000; in the data active = max response mostly above about 13%, no sharp cut-off; inactive = mostly below about 14%; also: read at 38.3 µM for the half of the compounds with a filed dose; 0% is about no effect
AMA1 RON2 block: qHTS for Inhibitors of AMA1-RON; Towards Development of Antimalarial Drug Lead: Primary Screen; AlphaScreen AMA1-biotinylated RON2 peptide binding; AID 720542, 2013; Plasmodium falciparum AMA1 (3D7) - RON2 peptide interaction; Potency, µM (highest dose often 58.2 µM), inactives show at the top dose activity change, negative = inhibition, actives largely listed as inhibitors; hit rate 0.2% among 360,000;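 also: potency is read from the fitted curve at half-maximal effect; 0% = vehicle wells and -100% = peptide control; nearly all actives have a fitted effect of over 45% in size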
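AMA1 (3D7) with his tag at 25 nM final met compounds first, then biotinylated RON2 peptide at 25 nM; detection used donor plus acceptor beads, 10 µg/mL apiece, read by AlphaScreen after 30 min at room temperature.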
Pf growth 96h: Primary qHTS for delayed death inhibitors of the malarial parasite plastid, 96 hour incubation; Potency, µM (top dose mostly 28.7 µM), inactives show at the top dose activity change, negative = inhibition, actives largely listed as inhibitors; P. falciparum luciferase reporter growth, 96 h; hit rate 6.9% among 320,000; also: potency is read from the fitted curve at half-maximal effect; % is scaled to controls: 0 for no effect and ±100 for the full control effect
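P. falciparum expressing integrated firefly luciferase grown in erythrocytes (2% hematocrit, 0.05% parasitemia final) with compounds for 96 hours at 37 C, 5% CO2. Growth inhibition read as loss of luminescence after adding luciferase detection reagent.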
Shiga inhibitor: A qHTS for Small Molecule Inhibitors of Shiga Toxin; Vero cells, Shiga toxin protein synthesis inhibition reporter; inhibition, % at 38.7 µM; hit rate 9.2% among 290,000; AID 2315, 2010; in the data active = inhibition mostly above about 28%, no sharp cut-off; inactive = mostly below about 43%; also: 0% is about no effect
* hit, by the source's call; i = inactive; ? = inconclusive; . = not tested or not shown; + = active, no number; [ ] = dose if it differs, or a comment. Sampled rows, rich in hits. Any-hit rate of the full collection: about 19%. Unless noted, calls follow the shape of the dose curve; as a rule, active = well fitted curve in the direction sought with a large enough effect; inconclusive = small, poorly fitted or top-dose-only effect, or another doubt; inactive = no such curve, though single readings can be large; an effect the other way counts as inactive or inconclusive.

SMILES	Pf growth 48h	SARS PLpro yeast	CHX counter	AMA1 RON2 block	Pf growth 96h	Shiga inhibitor
Cc1ccc(C)c(N2N=C(C(=O)OCC(=O)N(C)c3ccccc3)CCC2=O)c1	?	-5%	.	25%	16%	.
O=C(O)/C=C/C(=O)OC1CC2CCC1C2 (centres undefined)	-2%	0%	6	1%	5%	-1
COc1ccccc1N1CCN(CCCNC(=O)Nc2ccccc2)CC1	12µM*	-2%	3	-13%	?	14
O=C(Nc1ccc(N2CCCC2)c(Cl)c1)c1ccc([N+](=O)[O-])o1	?	-24%	90*	?	?	+
COc1ccc(C(C(=O)NC2CCCC2)N(C(=O)c2snc(C(N)=O)c2N)c2cccc(O)c2)cc1 (centres undefined)	2%	-1%	23	-16%	22%	23
CSc1nc2ccc(NC(=O)CSc3nnc(N)s3)cc2s1	69%	3%	33*	0%	.	49
O=C(CN(Cc1ccccc1)S(=O)(=O)c1ccc(S(=O)(=O)N2CCOCC2)cc1)Nc1ccccc1	13%	2%	2	-14%	0%	-10
COC(=O)c1ccc([C@H]2C=C(C(=O)O)O[C@@H](OCc3ccc(CO)cc3)C2)cc1	43%	-1%	-3	11%	56%	-5
O=C(COC(=O)c1ccccc1N1C(=O)C2C3CCC(C3)C2C1=O)c1ccccc1 (centres undefined)	16%	-3%	1	-2%	2.3µM*	-7
Cc1ccccc1OCc1nnc(SCC(=O)O)n1-c1ccccc1	-5%	-1%	1	18%	-8%	.
O=C(/C=C/c1ccccc1Cl)NCc1ccco1	?	-14%	43*	-11%	?	63*
Cc1ccc(-n2nc(C)c3c2C(Br)C(C)(C)CC3=O)nc1 (centres undefined)	.	.	.	30%	.	.
O=C(c1ccoc1)N1CCC2(CC1)Oc1ccc(Cl)cc1C(=O)C21CC(c2cccnc2)=NO1 (centres undefined)	?	1%	-3	-6%	?	-8
COc1ccc(NC(=O)Cc2ccsc2)cc1S(=O)(=O)N1CCOCC1	?	0%	.	-8%	?	.
CCOC(=O)N1CCN(C(=O)c2cc(COc3cccc(C(F)(F)F)c3)on2)CC1	?	-3%	46*	-3%	9%	60*
COc1ccc(-c2csc(NC(C)c3nc4cc(C(=O)NCCCO)ccc4n3Cc3ccc(C)cc3)n2)cc1 (centres undefined)	.	.	.	51%	.	.
NC(=O)c1ccsc1NC(=O)c1ccc(N2CCCC2=O)cc1	199%	-4%	22	-8%	i	22
Cc1ccc2c(=O)c(C(=O)NCc3cccs3)c[nH]c2c1	?	8%	23*	-13%	-29%	51*
O=C(N/N=C/c1ccccn1)c1cc([N+](=O)[O-])cc([N+](=O)[O-])c1	?	3%	8	67%	23%	-5
Cc1cc(OC(=O)c2ccc(S(=O)(=O)N(C)C)cc2)c([N+](=O)[O-])c(=O)[nH]1	8%	1%	9	-2%	27%	-10
O=C(Nc1cccc(S(=O)(=O)NC2=NCCCCC2)c1)c1cc(-c2ccc(Cl)cc2)nc2ccccc12	-2%	-5%	-4	9%	?	14
COc1ccc(/C=N/NC(=O)c2cc(-c3ccccc3)nc3ccccc23)c(OC)c1	0%	0%	18*	-3%	28%	40
O=C(NCCC1=CCCCC1)c1ccc(Cl)c(S(=O)(=O)N2CCOCC2)c1	5.9µM*	-2%	12	5%	-9%	+
CC(=O)Nc1cccc(C(=O)OCC(=O)NC(=O)c2ccccc2)c1	36%	-2%	.	-3%	40%	.
S=C1SCN(Cc2cccnc2)CN1Cc1cccnc1	1.9µM*	-7%	-2	89%	?	-9
CC(C)c1ccc(C(O)c2cnc(C(C)C)n2C)cc1 (centres undefined)	?	-3%	36*	-3%	-24%	47*
